These results are taken from PubChem BioAssay (NCATS).

Structures are written as SMILES. Results filed as inconclusive are left out. Entries that show only a call come without a potency. Calls of active or inactive are those of the source. Calls follow the shape of the dose curve; as a rule, active = well fitted inhibition curve with a large enough effect; inconclusive = small, poorly fitted or top-dose-only effect; inactive = no such curve, though single readings can be large or run the other way.

This test in a line: Primary qHTS for small molecule stabilizers of the endoplasmic reticulum resident proteome: Secreted ER Calcium Modulated Protein (SERCaMP) assay (AID 1508630). The conditions noted are these: SH-SY5Y GLuc-SERCaMP (Gaussia luciferase released on ER calcium loss) secretion, thapsigargin, luminescence; series mostly up to 38.4 µM. In short, it runs like this: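 The SH-SY5Y reporter protocol was run at 3 concentrations up to 38.3 uM (primary) or 11 concentrations (follow-up): 16 h compound, 100 nM thapsigargin for 4 h, then extracellular luciferase luminescence.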
On the technique in general: In qHTS, concentration-response curves come from the screen itself.
As to `CC1OCC23CC[C@@]4(C)CCC(C)(C)C[C@H]4[C@]2(C)CCC12C3CC[C@@]1(C)C2C(=O)CC(=O)[C@@H]1C` (some centres undefined), the Potency result was “inactive”.

`C[C@H]1CC[C@@H]2N(C1)C[C@H]1[C@@H]3C[C@H]4[C@@H](C/C(=N\O)[C@H]5C[C@@H](O)CC[C@@]54C)[C@@H]3CC[C@H]1[C@]2(C)O`: the Potency result was “inactive”.

As for `COc1c2c(cc3c1C(CC(O)C(C)C)N(C)CC3)OCO2` (centres undefined), the Potency entry is “inactive”.

Take `COc1ccc2c(c1)OC[C@H]1c3cc4c(cc3O[C@@H]21)OCO4`: the Potency entry is “inactive”.

For the compound `COc1c2c(cc3c1C(NC(N)=O)[N+](C)(C)CC3)OCO2` (centres undefined), the Potency entry was “inactive”.

Turning to `C/C(N[C@@H]1CSCC1O)=C1/C(=O)CC2[C@@H]1C2(C)C` (some centres undefined), the Potency entry is “inactive”.

In the case of `CC(=O)O[C@@H]1CC2C(C)(C)C(=O)C=C[C@]2(C)C2CC[C@]3(C)C(=CC[C@H]3C3CO[C@@H](C(C)(C)O)[C@H](O)C3)[C@@]21C` (some centres undefined), the Potency entry is “inactive”.

`COc1ccc(C(=O)OC2CC3CC[C@H](C2)N3C(C)=O)cc1OC` (some centres undefined): the Potency result is “inactive”.

On to `CC1(C)Oc2ccc3ccc(=O)oc3c2CC1=O`, for which the Potency result is “inactive”.

Turning to `CN(C)CCc1cc2c(c3c1ccc1ccccc13)OCO2`, the Potency entry is “inactive”.

`COC(=O)C1C(=O)C(C(=O)/C=C/c2ccco2)C(=O)CC1(C)C` (centres undefined): the Potency entry is “inactive”.

On to `COc1c2ccoc2nc2c(OC)c(O[C@@H]3O[C@H](C)[C@@H](O)[C@@H](O)[C@H]3O)ccc12`, for which the Potency result is “inactive”.

As to `CC1=CC(=O)CC(C)(C)C1(O)/C=C/C(C)=C/C(=O)O` (centres undefined), the Potency entry was “inactive”.

For the compound `COc1cc2c(cc1OC)C(/C=C/c1ccc(OC)c(OC)c1OC)=NCC2`, the Potency result is “inactive”.

With `C=C[C@@H](C1=CC(=O)C(OC)=C(OC)C1=O)c1ccccc1`, the Potency result was “inactive”.

`CCCCN(CC)CCOc1cccc2ccccc12`: the Potency result is “inactive”.

With `CC1=C2C(=CO[C@H](C)[C@H]2C)C(=O)C(C(=O)O)=C1O`, the Potency result was “inactive”.

In the case of `C[C@@H](C1[C@@H](O)CC2C3C=CC4C[C@@H](O)CC[C@]4(C)[C@H]3CC[C@@]21C)[C@@H]1CCCCN1` (some centres undefined), the Potency result is “inactive”.

As for `COc1cccc2c3c(c(C)nc12)CC(CO)O3` (centres undefined), the Potency entry is “inactive”.

As for `C=C1C[C@]23CC[C@H]4C(CO)(CO)C[C@@H](O)C[C@@]4(C)[C@@H]2CC[C@H]1C3`, the Potency result was “inactive”.

On to `COc1ccc(-c2cc3ccccc3c(=O)o2)cc1`, for which the Potency entry was “inactive”.

For the compound `O=C1N[C@@H](Cc2c[nH]c3ccccc23)C(=O)N[C@H]1Cc1c[nH]c2ccccc12`, the Potency result was “inactive”.

`C[C@@H]1CCC2C(C)(C)C3CC21CC[C@@]3(C)O` (some centres undefined): the Potency entry was “inactive”.

On to `COc1ccccc1Oc1coc2cc(O)ccc2c1=O`, for which the Potency entry is “inactive”.

In the case of `O=C1CC(c2ccc(O[C@@H]3OC(CO)[C@@H](O)C(O)C3O)cc2)Oc2cc(O)ccc21` (some centres undefined), the Potency result was “inactive”.

`C=C1C[C@@]23CC4C5[C@@]6(C)C[C@H](O)C[C@@]57C2[C@H](O)[C@@H]1[C@H](O)[C@H]3[C@H]7N4C6`: the Potency result is “inactive”.

Consider `C[C@]12CCC(=O)C=C1CCC1C3CC[C@](O)(C(=O)CO)[C@@]3(C)CC3OC312` (some centres undefined), for which the Potency entry was “inactive”.

Take `Cc1cc(O)c2c(c1O)C(=O)C(O)=C(O)C2=O`: the Potency entry was “inactive”.

For `CC(=O)C1(C)CC2(CC(C)(C)OC2=O)C(=O)O1` (centres undefined), the Potency entry is “inactive”.

Take `CC1=CC[C@@]2(CO)COC(c3ccccc3O)C1C2` (some centres undefined): the Potency entry was “inactive”.

Regarding `COc1ccc([C@@H]2[C@@H](O)[C@H](O)[C@@H](C)N2C)cc1OC`, the Potency result was “inactive”.

For the compound `COc1cc2c(cc1OC)OC(C)(C)C=C2`, the Potency entry was “inactive”.

Consider `COc1ccccc1/C=C\C(=O)OC[C@@H]1CCCN2CCCC[C@H]12`, for which the Potency result was “inactive”.

Turning to `CC1(C)CCC[C@@]2(C)C1CC[C@@](C)(O)[C@@H]2CC[C@@](C)(O)C1CO1` (some centres undefined), the Potency entry was “inactive”.

With `COc1c(C=O)c(=O)[nH]c2c(OC)cccc12`, the Potency result is “inactive”.

In the case of `COc1ccc(C2c3cc(OC)c(OC)cc3Cc3c4cc(OC)c(OC)cc4cc[n+]32)cc1OC` (centres undefined), the Potency result is “inactive”.

In the case of `CC(C)=CCCC1=CC[C@H](C(=O)O)[C@H](C(=O)O)C1`, the Potency result was “inactive”.

For `COc1ccc(C2c3[nH]c4ccccc4c3CC3C(=O)N(CCc4ccc(OC)c(OC)c4)CC(=O)N32)cc1` (centres undefined), the Potency result was “inactive”.

In the case of `Oc1cc2c(cc1O)[C@@H]1c3ccc(O)c(O)c3OC[C@]1(O)C2`, the Potency entry is “inactive”.
